Measurements from PubChem BioAssay AID2283109 (EPA ToxCast).
The source made the active and inactive calls. How the source made its calls: active means hit-call score of the fitted dose curve at least 0.9, where 1 is the maximum; inactive means score below 0.9.

These compounds were tested against human CYP3A5, CYP3A5 (gene 1577) (UniProt P20815) (assay: NVS_ADME_hCYP3A5: NovaScreen (NVS) CYP450-related Enzyme Activity (ADME) Assay for human CYP3A5).
Description: NVS_ADME_hCYP3A5 is a biochemical, single-readout assay that uses extracted gene-proteins in a cell-free assay. Measurements were taken 0.5 hour after chemical dosing in a 96-well plate.NVS_ADME_hCYP3A5 is one of one assay component(s) measured or calculated from the NVS_ADME_hCYP3A5 assay. It is designed to make measurements of enzyme activity, a form of enzyme reporter, as detected with fluorescence intensity signals by Fluorescence technology.Data from the assay component NVS_ADME_hCYP3A5 was analyzed into 1 assay endpoint. This assay endpoint, NVS_ADME_hCYP3A5, was analyzed in the positive analysis fitting direction relative to Acetonitrile as the negative control and baseline of activity. Using a type of enzyme reporter, loss-of-signal activity can be used to understand changes in the enzymatic activity as they relate to the gene CYP3A5. Furthermore, this assay endpoint can be referred to as a primary readout, because this assay has produced multiple assay endpoints where this one serves a enzymatic activity function. To generalize the intended target to other relatable targets, this assay endpoint is annotated to the cyp intended target family, where the subfamily is xenobiotic metabolism.
Binding assays used specific radioligands (tritiated, iodinated) with non-radioactive competitive displacement ligands in agonist or antagonist protocols (as indicated) and various reference compounds and inhibitors to titrate specific binding to receptors and transporters. Most enzyme assays (CYPs, kinases, phosphatases, proteases, HDACs) used recombinant protein and specific substrates (fluorescence mostly, some colorimetric and radioactive) and inhibitors, followed by a biochemical separation of substrate and product. All assays for the biochemical HTS were initially run in duplicate at a single concentration (10 uM for CYP450 assays and 25 uM for all others). […]

Sequence of human CYP3A5, CYP3A5 (gene 1577) (P20815 whole entry, looked up): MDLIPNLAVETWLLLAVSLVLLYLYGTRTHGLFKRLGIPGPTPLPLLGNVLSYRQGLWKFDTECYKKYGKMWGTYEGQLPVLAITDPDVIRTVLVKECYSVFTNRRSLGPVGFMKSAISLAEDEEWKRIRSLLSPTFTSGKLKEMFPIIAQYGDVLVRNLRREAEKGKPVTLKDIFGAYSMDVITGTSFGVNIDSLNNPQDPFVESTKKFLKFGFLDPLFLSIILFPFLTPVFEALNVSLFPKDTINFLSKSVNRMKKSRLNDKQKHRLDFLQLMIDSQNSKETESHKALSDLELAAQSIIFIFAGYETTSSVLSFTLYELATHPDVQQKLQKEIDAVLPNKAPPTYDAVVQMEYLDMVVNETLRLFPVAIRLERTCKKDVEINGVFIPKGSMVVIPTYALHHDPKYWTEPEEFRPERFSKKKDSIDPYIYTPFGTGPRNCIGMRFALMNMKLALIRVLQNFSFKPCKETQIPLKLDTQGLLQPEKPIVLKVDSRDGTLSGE

Compound	AC50	outcome
COP(=S)(OC)Oc1ccc(Sc2ccc(OP(=S)(OC)OC)cc2)cc1	13.5 µM (active)	–
Clc1ccc(C2(Cn3cncn3)CC(Br)CO2)c(Cl)c1 (stereo not drawn)	0.557 µM (active)	–
COC(=O)Nc1cccc(OC(=O)Nc2cccc(C)c2)c1	–	inactive
